High-throughput results from PubChem.
Cardiac RTF inh: cardiac RTF calcium desensitization; IANBD-labeled cardiac RTF, Ca2+ fluorescence; 340,000 tested, 0.12% active; P19429+P45379; inhibition, % at 7.15 µM; AID 493244;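 active = inhibition above the mean inhibition of all tested compounds plus 3 SD, cut at about 17% in these data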;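 note: assay run at fixed EC70 calcium of 1.6 mM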
IDE inh: inhibitors of human insulin-degrading enzyme in cells; HEK cells, FAbetaB cleavage, fluorescence polarization; inhibition, % at 5.59 µM; 320,000 tested, 0.41% active;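 active = percent inhibition above the average of all tested compounds plus 3 SD, set per screening campaign, cut at about 16% in these data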;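 note: IDE supplied by intact live HEK cells; FP after avidin binding of uncleaved biotin substrate so inhibition keeps polarization high; 0% = DMSO wells and 100% = 60 µM reference IDE inhibitor Ii1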
Target sequence (P14735 whole entry, looked up): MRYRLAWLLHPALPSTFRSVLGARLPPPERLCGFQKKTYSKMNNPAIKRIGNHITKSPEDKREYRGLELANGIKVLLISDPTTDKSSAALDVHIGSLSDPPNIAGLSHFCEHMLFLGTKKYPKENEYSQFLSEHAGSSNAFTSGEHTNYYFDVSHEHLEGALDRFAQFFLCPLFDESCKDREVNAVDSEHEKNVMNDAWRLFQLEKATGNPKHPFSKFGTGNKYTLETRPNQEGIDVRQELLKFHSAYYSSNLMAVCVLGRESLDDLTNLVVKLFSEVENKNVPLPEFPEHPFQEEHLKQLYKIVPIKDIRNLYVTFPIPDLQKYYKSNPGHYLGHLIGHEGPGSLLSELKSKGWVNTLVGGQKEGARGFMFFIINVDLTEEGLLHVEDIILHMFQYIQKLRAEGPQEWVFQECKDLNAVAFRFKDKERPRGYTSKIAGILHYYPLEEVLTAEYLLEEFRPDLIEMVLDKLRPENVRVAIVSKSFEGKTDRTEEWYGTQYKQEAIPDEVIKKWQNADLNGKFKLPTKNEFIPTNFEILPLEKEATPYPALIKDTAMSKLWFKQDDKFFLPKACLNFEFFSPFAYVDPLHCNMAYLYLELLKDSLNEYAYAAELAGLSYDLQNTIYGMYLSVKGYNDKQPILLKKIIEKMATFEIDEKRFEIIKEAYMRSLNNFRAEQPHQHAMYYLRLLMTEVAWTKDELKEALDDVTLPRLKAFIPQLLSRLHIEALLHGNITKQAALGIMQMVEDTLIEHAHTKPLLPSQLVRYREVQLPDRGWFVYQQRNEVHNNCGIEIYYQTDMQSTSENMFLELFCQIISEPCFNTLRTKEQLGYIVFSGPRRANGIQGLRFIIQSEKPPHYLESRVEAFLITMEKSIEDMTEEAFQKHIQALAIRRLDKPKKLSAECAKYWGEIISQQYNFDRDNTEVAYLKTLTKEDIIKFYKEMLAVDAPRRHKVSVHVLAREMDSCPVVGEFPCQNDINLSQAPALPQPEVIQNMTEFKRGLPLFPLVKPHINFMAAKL
C-LANA FP: inhibitors of KSHV LANA C-terminal domain DNA binding. MBP-C-LANA/FAM-LBS DNA binding, fluorescence polarization. inhibition, % at 9 µM. 340,000 tested, 0.078% active;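 active = highest replicate inhibition at or above 60% at 9 µM, even if other replicates fall short; inactive = all replicates below 60% inhibition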;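 note: 0% = neutral control wells and 100% = 4 µM acridine orange control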
Keap1-Nrf2 PPI: inhibitors of human Keap1-Nrf2 protein-protein interaction. Q14145. Keap1 Kelch-Nrf2 peptide fluorescence polarization, 1536-well. inhibition, % at 9.4 µM. 340,000 tested, 0.15% active; in the data active = inhibition above about 12%; inconclusive = no clear call, values can overlap the other calls; inactive = below about 7.3%;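 note: human Keap1 Kelch domain with fluorescein labeled Nrf2 9mer peptide probe; 0% = neutral control wells and 100% = peptide positive control; higher means more block of Keap1 binding to Nrf2 peptide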
IDE cell activ: activators of human insulin-degrading enzyme in cells; 340,000 tested, 0.073% active; P14735; activation, % at 5.96 µM; HEK cells, FAbeta-B cleavage, fluorescence polarization; 0% vehicle, 100% cell-free pure enzyme wells; AID 493087;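 active = activation above the mean of all tested compounds plus 3 SD, set per screening campaign, cut at about 17% in these data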
RTF Ca sens act: cardiac RTF calcium sensitization. activation, % at 7.2 µM. P19429+P45379. IANBD-labeled TnC RTF fluorescence at EC20 calcium; 0% EC20 calcium, 100% full calcium. AID 493008. 340,000 tested, 0.24% active;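 active = activation above the mean over all tested compounds plus 3 SD, cut at about 30% in these data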;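 note: rise in fluorescence read as greater calcium sensitivity of cardiac thin filaments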
* hit, by the source's call; i = inactive; u = inconclusive; x = no result given. The list is not random: actives were taken first. Their share in the collection is about 0.81%.

SMILES | Cardiac RTF inh | IDE inh | C-LANA FP | Keap1-Nrf2 PPI | IDE cell activ | RTF Ca sens act
O=c1c2cc(O)c(O)cc2oc2cc(O)c(C3OC(CO)C(O)C(O)C3O)c(O)c12 (stereo not drawn) | 0.3 | -2.0 | 67.3* | -1.7 | 6.1 | -6.5
COc1ccc(C2CC(C(F)(F)F)n3nc(C(=O)O)c(Cl)c3N2)cc1OC (stereo not drawn) | -1.8 | -2.3 | -0.6 | -4.4 | 18.2* | -1.3
COc1cc(NC(=O)CNc2ccc(Cl)c(S(=O)(=O)N3CCOCC3)c2)cc(OC)c1 | -6.1 | 4.8 | -0.5 | 4.1 | 4.5 | 3.7
COc1ccc(CNC(=O)CCSCc2ccccc2C)cc1 | -11.2 | 8.9 | -1.0 | -0.2 | -1.2 | 5.4
Cc1ccc(S(=O)(=O)c2ccc([N+](=O)[O-])o2)cc1 | -0.1 | x | -0.8 | -1.5 | -5.7 | -4.6
Cc1ccc(S(=O)(=O)N2CCOCC2)cc1NC(=O)CN1C(=O)NC(C)(c2ccc(Cl)cc2Cl)C1=O (stereo not drawn) | 2.8 | 3.0 | 0.5 | 2.1 | 0.2 | -0.8
CCN(CC(=O)Nc1ccccc1C(F)(F)F)C(=O)c1ccc(-n2nc(C)c(CCC(=O)OC)c2C)cc1 | -74.5 | x | -0.2 | 0.8 | -17.8 | 62.2*
CCN1C(=O)/C(=C/C=C2\C=CN(CC)c3ccccc32)SC1=S | -4.1 | 7.8 | 0.6 | -14.6 | -5.4 | 4.0
CCOC(=O)C1(CC2CC2)CCN(Cc2cnc(N(C)C)s2)CC1 | -3.4 | 3.4 | -1.4 | -1.5 | 17.4* | -1.1
O=[n+]1c2c(n([O-])c3cc(F)c(N4CCCC4)cc31)CCC2 | -86.7 | 0.4 | 37.8 | -11.1 | 9.3 | 52.7*
CCOc1ccc(NC(=O)COC(=O)Cn2cnc3ccccc32)cc1 | -3.3 | 5.2 | 0.0 | 2.1 | 1.0 | -3.1
O=C(Cc1ccc(-n2c(=O)[nH]c3ccsc3c2=O)cc1)N1CCN(c2ccc(Cl)cc2)CC1 | -15.4 | 21.1* | -0.6 | -5.1 | -14.7 | -2.5
Cc1cccc(C(=O)NCCN2CCOCC2)c1[N+](=O)[O-] | 0.2 | 1.1 | 0.7 | -5.8 | 27.9* | 6.9
CCOc1ccc(-c2cn(-c3ccc(OC)cc3)c(SC)n2)cc1 | 0.7 | 16.6* | 0.0 | -2.2 | -0.7 | -3.5
CCOC(=O)C1(CC2CCCCO2)CCN(Cc2cc3ccccc3[nH]2)CC1 (stereo not drawn) | -0.2 | -1.4 | 0.2 | -4.6 | -1.6 | -1.7
COc1ccc(N(CC(=O)Nc2cc(C(=O)O)ccc2C)S(=O)(=O)c2c(C)noc2C)cc1 | -2.7 | 6.8 | -1.4 | 2.3 | -1.1 | -2.9
Cc1ccccc1NS(=O)(=O)c1ccc2c3c(cccc13)C(=O)N2C | 3.7 | 3.8 | -0.3 | 2.9 | 4.8 | -6.7
CC(CC(F)(F)F)N1CCC(n2nccc2NC(=O)CCCc2ccccc2)CC1 (stereo not drawn) | -2.3 | 0.9 | 2.7 | 5.9 | -0.2 | -1.2
N#Cc1nc(COc2ccc(Br)cc2)oc1N1CCCCCC1 | 0.9 | 5.0 | 0.3 | -6.6 | 1.5 | 9.1
CC(C)=CCCC1(C)C=Cc2c(c(C)cc3c2[nH]c2cc(O)ccc23)O1 (stereo not drawn) | -0.4 | -5.6 | -0.8 | -3.1 | 24.0* | 3.2
CCOC(=O)c1sc(NS(=O)(=O)c2ccccc2)nc1C | -3.7 | -3.0 | 1.7 | -1.0 | 3.1 | 7.1
COc1cc(C2C3CN(C)CC=C3C(C#N)=C(N)C2(C#N)C#N)ccc1OC(C)C (stereo not drawn) | -27.1 | 0.0 | 33.2 | 2.3 | -5.4 | 42.2*
COc1ccc(N=Cc2cc3c(cc2O)OC(N)=C(C#N)C3c2ccccc2)cc1 (stereo not drawn) | -44.0 | 12.3 | 3.8 | -2.2 | -5.7 | 71.3*
COc1ccc(C2CC(C(F)(F)F)n3nc(CO)c(Cl)c3N2)cc1OC (stereo not drawn) | -2.1 | 2.1 | 4.5 | 1.9 | 4.7 | 1.0
CC1(C)Cc2c(cnn2-c2cccc(F)c2)C(NC(=O)c2ccc(=O)[nH]n2)C1 (stereo not drawn) | -3.9 | 3.7 | -0.4 | 5.1 | 2.0 | -2.8
SMILES | Cardiac RTF inh | IDE inh | C-LANA FP | Keap1-Nrf2 PPI | IDE cell activ | RTF Ca sens act
CN(C)c1ccc(/C=C2\CCC/C(=C\c3ccccc3)C2=O)cc1 | -87.1 | 6.7 | 1.0 | 3.0 | -6.2 | 84.3*
O=c1cc(O)c2ccc(O)cc2o1 | -7.1 | -0.1 | 2.1 | -0.2 | 1.7 | 2.4
CCCNc1c(F)c(F)c2c(C)c3ccccc3nc2c1F | -48.1 | 7.1 | 2.3 | 4.1 | -10.1 | 35.7*
O=C(C[n+]1ccc2ccccc2c1)c1cccc2ccccc12 | -12.7 | 3.9 | -0.4 | 1.3 | 5.5 | -0.3
COc1ccc(C2c3ccc(O)cc3Oc3ncn(Cc4ccccc4)c(=N)c32)cc1OC (stereo not drawn) | -59.6 | -0.6 | 9.5 | -1.7 | -14.8 | 44.4*
COC(=O)[C@@H]1CC[C@H](C)[C@@H](c2ccc(C)cc2)N1C(=O)c1ccc(/C=N/O[C@@H](C)c2cn([C@H](CO)Cc3ccccc3)nn2)cc1 | x | 1.3 | x | x | x | x
CN1C(=O)/C(=C\c2ccc(N(C)C)cc2)OC1=S | -131.8 | x | -2.2 | -17.6 | -124.1 | 45.7*
O=C(O)c1ccc(CSc2nc3ccccc3c(=O)n2-c2ccccc2)cc1 | -9.9 | 5.4 | 28.1 | 30.2* | 0.2 | 4.2
CC(C)CCNC(=O)c1ccc2nc[nH]c2c1 | -10.9 | 1.5 | -0.8 | 3.3 | 5.2 | 0.6
NC(=NCCc1c[nH]c2ccccc12)NC(=O)c1ccc(Cl)cc1 | -2.9 | 6.6 | 81.1* | 2.8 | 5.5 | 5.0
CCN1/C(=C/c2ccc3cccc(C)c3[n+]2CC)Sc2ccccc21 | -67.8 | 53.1* | -52.2 | -22.8 | -63.1 | 13.5
COCCSc1ccccc1C(=O)N1CCN(c2ccccc2OC)CC1 | 3.5 | 6.7 | -1.1 | -3.3 | 3.8 | -0.3
Cc1ccc(/C=C2\SC(=S)N(c3cccnc3)C2=O)cc1 | 1.9 | -1.9 | -3.1 | -1.0 | 5.8 | -2.7
CC(=O)NNC(=S)Nc1cccc(F)c1 | x | -1.3 | 1.7 | 1.2 | x | x
Cc1ccc(C)c2nc3sc(C(=O)N4CCOCC4)c(N)c3cc12 | -11.5 | 7.0 | -0.1 | -5.0 | -2.5 | 5.5
CCOc1ccc(NC(=O)/C(C#N)=C/c2ccc(N3CCCC3)c(C)c2)cc1 | -50.6 | 4.3 | 1.8 | -5.6 | -8.8 | 67.1*
COc1cc(/C=C/c2sc3ccccc3[n+]2CCCS(=O)(=O)[O-])ccc1O | -85.2 | 10.0 | -32.8 | -121.7 | -13.2 | 68.2*
OC(CNCC1CCCO1)Cn1c2ccc(Cl)cc2c2cc(Cl)ccc21 (stereo not drawn) | -3.2 | -3.6 | 1.5 | 0.0 | 6.4 | -0.2
Cn1c2c(c(=O)n3ncnc13)CCCC2 | 1.0 | 16.9* | 2.6 | -1.8 | 2.5 | -4.0
COc1cc(/C=C2\SC(=Nc3ccc(O)cc3)NC2=O)cc(OC)c1OC | x | -2.8 | x | x | x | x
CCOc1cnc(-c2c(-c3c(F)cccc3Cl)noc2C)o1 | -7.8 | 3.5 | 0.8 | 1.8 | 5.0 | 4.1
